# Measured values reported in PubChem BioAssay (NCI).
# This is part of a sample that, as a whole, favours compounds with a hit. Of some 83,000 tested, about 20% had one in any assay.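 The endpoint reported here, percent growth, reads 100 for growth as untreated, 0 for no net growth and -100 for all cells dead.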 Unmarked numbers belong to inactive results. Activity calls are given as the source filed them. The calls were made as follows: active = growth percent below 10; inactive = the rest.
# Test system: MDA-MB-435 melanoma
# Test: NCI-60 one-dose screen, 48 h (100 = growth as untreated, 0 = no growth, -100 = all killed)
# Conditions: 10 µM unless noted
row,SMILES,growth
1,CCOC(=O)N1CCN(CCCCOc2ccc(C(C)(C)CC)cc2)CC1,105%
2,COC1=C(Br)C(=O)C(OC)=C(Br)C1=O,105%
3,Cc1cc(C)nc(NC(N)=NCCc2ccccc2)n1,-7.44% (active)
4,Cc1nn(-c2ccc(Cl)cc2)c(=O)n1CCn1cnc2ccccc21,100%
5,Brc1ccc(Cn2nnnc2-c2ccn(-c3ccccc3)n2)cc1,85%
6,O=[N+]([O-])c1ccc(/C=N\Nc2ccccc2)cc1,68.9%
7,COCCNC1=C(Cl)C(=O)c2ccccc2C1=O,24.5%
8,O=C(N/N=C\c1c(O)ccc2ccccc12)C1CC1,64.9%
9,COc1cc2nc(Cl)nc(Nc3cccc(C(=O)/C=C/c4ccc(F)cc4)c3)c2cc1OC,39.4%
10,O=[N+]([O-])c1cccc(/C=N\Nc2ccccc2)c1,53.8%
11,Oc1ccccc1/C=N\NC(=S)Nc1ccc(F)cc1,21.8%
12,O=C1c2ccccc2C(=Cc2ccccc2)c2ccccc21,-56.4% (active)
13,O=C(/C(=C(\C(=O)c1ccccc1)c1ccccc1)c1ccccc1)c1ccccc1,73.6%
14,Nc1c(Cl)cc(N=Nc2ccccc2)cc1Cl,105%
15,Oc1cccc2oc(=S)[nH]c12,115%
16,O=C(/C=C\c1ccc2c(c1)OCO2)/C=C/c1ccc2c(c1)OCO2,17%
17,O=C(O)c1cccc2c1Cc1cc([N+](=O)[O-])ccc1-2,108%
18,Cn1cc(-c2csc(-c3cn(CCCN4CCCCC4)c4ccc(Br)cc34)n2)c2cccnc21,-69.5% (active)
19,O=C(O)c1cccc2c1C(=O)N(c1ccc3c(c1)Cc1ccccc1-3)C2=O,111%
20,CN(C)c1ccc(N)c2ccccc12,-91.3% (active)
21,Cc1ccc2c(c1)c1nc3cc(C)c(C)cc3nc1n2CCN(C)C,16.1%
22,O=[N+]([O-])c1ccc(N/N=C(\C(=N/Nc2ccc([N+](=O)[O-])cc2[N+](=O)[O-])c2ccccc2)c2ccccc2)c([N+](=O)[O-])c1,77.8%
23,O=C1C=Cc2ncccc2C1=O,58.2%
24,O=C(NC1=CC(=O)c2ccccc2C1=O)c1ccccc1,2.96% (active)
25,COc1c(N)c2c(c([N+](=O)[O-])c1OC)C(=O)OC2,106%
26,CC1c2ccccc2N(S(=O)(=O)c2ccccc2)C1C (stereo not drawn),6.95% (active)
27,COc1ccc(/C=C/C(=O)c2ccc([N+](=O)[O-])cc2)cc1,106%
28,CC(C)(C)c1ccc(OCCCCCCCN2CCNCC2)cc1,50.8%
